# Among all 310,000 compounds or so, about 2,200 (0.71%) showed an effect of 50% or more. The effect is printed as a negative number. What follows is part of a selection rich in strong results, with near analogues and random picks from the rest.
# Biological target: human ether-à-go-go-related gene (hERG) potassium channel (human, UniProt Q12809)
# Test: primary screen, population patch clamp on CHO cells stably expressing hERG; higher = less effect of the substance
# Sequence of human ether-à-go-go-related gene (hERG) potassium channel (Q12809 whole entry, looked up): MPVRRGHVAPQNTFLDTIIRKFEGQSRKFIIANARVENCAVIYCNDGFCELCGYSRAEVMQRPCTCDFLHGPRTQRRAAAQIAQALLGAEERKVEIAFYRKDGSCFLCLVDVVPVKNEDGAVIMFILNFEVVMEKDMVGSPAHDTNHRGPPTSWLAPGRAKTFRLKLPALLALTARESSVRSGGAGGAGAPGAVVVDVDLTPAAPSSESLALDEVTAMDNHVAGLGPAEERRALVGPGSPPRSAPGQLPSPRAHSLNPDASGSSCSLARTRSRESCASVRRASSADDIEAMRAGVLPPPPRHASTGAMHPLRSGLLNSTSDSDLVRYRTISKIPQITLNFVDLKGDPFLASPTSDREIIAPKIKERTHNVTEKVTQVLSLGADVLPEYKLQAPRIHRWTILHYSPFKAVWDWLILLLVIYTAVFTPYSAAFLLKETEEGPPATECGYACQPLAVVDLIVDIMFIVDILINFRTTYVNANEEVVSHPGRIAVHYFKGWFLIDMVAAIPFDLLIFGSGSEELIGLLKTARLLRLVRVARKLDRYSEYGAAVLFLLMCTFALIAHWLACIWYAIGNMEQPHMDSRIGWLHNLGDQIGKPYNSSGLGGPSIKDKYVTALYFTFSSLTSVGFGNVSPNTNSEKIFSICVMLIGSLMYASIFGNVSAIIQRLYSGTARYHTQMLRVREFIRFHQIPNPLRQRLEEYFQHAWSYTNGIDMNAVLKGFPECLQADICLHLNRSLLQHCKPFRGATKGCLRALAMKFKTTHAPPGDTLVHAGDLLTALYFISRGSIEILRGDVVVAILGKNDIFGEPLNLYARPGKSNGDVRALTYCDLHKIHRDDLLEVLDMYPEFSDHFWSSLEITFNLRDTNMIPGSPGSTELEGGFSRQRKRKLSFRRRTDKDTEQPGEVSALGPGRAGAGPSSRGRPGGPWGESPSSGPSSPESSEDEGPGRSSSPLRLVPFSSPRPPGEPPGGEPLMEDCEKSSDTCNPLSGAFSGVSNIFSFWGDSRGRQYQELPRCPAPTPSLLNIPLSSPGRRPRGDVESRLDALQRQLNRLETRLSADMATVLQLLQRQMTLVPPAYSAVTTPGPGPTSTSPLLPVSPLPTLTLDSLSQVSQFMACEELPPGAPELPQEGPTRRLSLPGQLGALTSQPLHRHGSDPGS
row,Compound,"hERG current change (%, negative = inhibition) at 1uM"
1,Fc1cccc(Cc2noc(CN3CCC(c4ccncc4)CC3)n2)c1,-1.98%
2,Cc1ccc(CNC(=O)COc2ccc3c(c2)CCC3)cc1,-2.48%
3,O=C(O)c1cccc(Nc2ccc([N+](=O)[O-])c3nonc23)c1,2.1%
4,CCCCn1c(=O)c(C(=O)c2ccccc2)nc2ccccc21,5.56%
5,Cc1ccc(Cn2c(SC3CCOC3=O)nc3ccccc3c2=O)cc1 (stereo not drawn),-6.65%
6,CC(=O)C[C@H]1c2ccccc2S(=O)(=O)N1C1CCCC1,14.6%
7,O=C(NC1CC2CCCC(C1)N2Cc1cccs1)c1ccc([N+](=O)[O-])cc1 (stereo not drawn),-78.6%
8,CCCCN(CCCC)/C(N)=N/c1nc(C)cc(C)n1,-51.8%
9,Cc1ccsc1/C=N/n1c(-c2ccncc2)n[nH]c1=S,19.8%
10,CCNS(=O)(=O)c1ccc(CCC(=O)N2CCN(c3cc(Cl)ccc3C)CC2)cc1,12.4%
11,COc1ccc(OCC(O)CN2CCc3ccccc3C2)cc1.Cl (stereo not drawn),-2.53%
12,CCCNc1c(NS(=O)(=O)c2ccc(C)c(C)c2)c(=O)oc2ccccc12,-6.38%
13,Cc1cc(C)cc(NC(=O)c2ccccc2NC(=O)CCC(=O)O)c1,7.41%
14,COc1ccc(C(=O)C2CCCN(Cc3c(O)cccc3OC)C2)cc1OC (stereo not drawn),-7.05%
15,OCCC1CN(Cc2ccc(-n3cccn3)cc2)CCN1Cc1ccccc1 (stereo not drawn),-28.5%
16,O=C1CC2(CCN(C(=O)c3ccccc3Br)CC2)Oc2ccccc21,-51.4%
17,CCOC(=O)c1oc2ccccc2c1CN1CCN(C)CC1.Cl,-50.2%
18,CC/C(=C\c1oc2cc3ccccc3cc2[n+]1CC)Nc1ccccc1.[I-],-83.7%
19,CCOC(=O)N1CCN(c2c(NCCCN(C)c3ccccc3)c(=O)c2=O)CC1,9.53%
20,Cc1nnc(SCC(=O)Nc2sc3c(c2C(N)=O)CCC(C)C3)[nH]c1=O (stereo not drawn),10.6%

row,Compound,"hERG current change (%, negative = inhibition) at 1uM"
1,Cc1ccc([N+](=O)[O-])cc1N/C=C1\CCCCC1=O,16.5%
2,CSc1sc(C(=O)Nc2ccc(F)cc2F)c2c1C=CCC2,11.8%
3,Cc1ccccc1C(=O)Nc1ccnn1C1CCN(Cc2cnn(C(C)C)c2)CC1,-27.3%
4,Cn1c(SCC(=O)Nc2ccccc2)nnc1-c1ccc(NC(=O)CCc2ccccc2)cc1,6.68%
5,Cl.O=C(CN1CCN(c2ccc(F)cc2)CC1)N1CCC(Cc2ccccc2)CC1,-5.57%
6,O=C(NCCN1C(=O)C2C3C=CC(C3)C2C1=O)Nc1ccccn1 (stereo not drawn),5.7%
7,CCCCc1ccc(NC(=S)N2CCCC(C)C2)cc1 (stereo not drawn),10.2%
8,Cc1sc2nc(CSc3ccccc3)nc(NCCN(C)C)c2c1C,-50.1%
9,CCCCCCN1C2=NCCN2c2ccccc21.Cl,-82.3%
10,O=C(c1ccc(OC2CCN(C/C=C/c3ccc(F)cc3)CC2)cc1)N1CCCCC1,-19.2%
11,CCCCCCn1c(=O)[nH]c2c(c1=O)CCC2,11.6%
12,Cc1ccc(-n2c(SCC(=O)N/N=C/c3ccc(C)s3)nnc2-c2ccccc2)cc1,7.01%
13,COc1c2c(cc3c1C(CC(O)Cc1ccccc1)N(C)CC3)OCO2 (stereo not drawn),-14%
14,CC(C)Cn1c(N)c(C(=O)NCCN2CCOCC2)c2nc3ccccc3nc21,-71.5%
15,O=C(c1ccccc1)C1CCN(CC(=O)N2CCN(c3ccccc3)CC2)CC1,10.9%
16,CCOc1ccc(S(=O)(=O)NN=C2CCN(C(C)=O)CC2)cc1,2.55%
17,O=C(Nc1ccccc1)OCCOc1ccc(Br)cc1,11.2%
18,COc1ccc(Cn2c(=N)c(C(=O)NCC3CCCO3)cc3c(=O)n4ccccc4nc32)cc1 (stereo not drawn),-85%
19,Cc1ccc2nc3c(cc2c1)c(NC(=O)C(C)(C)C)nn3CC(C)C,7.75%
20,COc1ccc(S(=O)(=O)NCC(c2cccnc2)N2CCN(Cc3ccccc3)CC2)cc1 (stereo not drawn),-26.7%

row,Compound,"hERG current change (%, negative = inhibition) at 1uM"
1,O=C(COc1ccc(Br)cc1F)NC1CCN(Cc2ccccc2)CC1,-64.8%
2,COc1ccc(CCN(C)CC(O)COc2c(C)ccc(C)c2C)cc1OC (stereo not drawn),-68.7%
3,CCC(=O)c1ccccc1OCCN1CCN(CC)CC1.O=C(O)C(=O)O,-2.43%
4,CCN(CC)CCOC(=O)C(Cc1ccco1)Cc1cccc2ccccc12.O=C(O)C(=O)O (stereo not drawn),-62.8%
5,Oc1c(Br)cc(Br)cc1C=Nc1ccc2c(c1)OCCO2,12.2%
6,CCN(CC)CCN1C(=O)c2ccccc2NC1c1ccc(Br)cc1 (stereo not drawn),-82.8%
7,O=C(O)c1ccc(S(=O)(=O)N(CCc2ccccc2)Cc2ccc(Cl)cc2)cc1,11.5%
8,Cc1ccc([N+](=O)[O-])cc1NC(=O)c1ccccc1,0.0028%
9,CCOC(=O)C1(CCOc2ccccc2)CCN(Cc2ccc(NC(C)=O)cc2)CC1,-38.6%
10,CCOC(=O)CSc1nc2ccccc2c(=O)n1Cc1ccco1,0.785%
11,Cc1c(C(=O)c2ccccc2)c(=O)n(C)c(=O)n1C,9.65%
12,CN1CCN(c2ccc(S(=O)(=O)N3CCCCC3)cc2NC(=O)Cc2c(F)cccc2Cl)CC1,-7.39%
13,CN(C)CCN(C(=O)C1=COCCO1)c1nc2ccc(Cl)cc2s1.Cl,-62.4%
14,CCOC(=O)C1(Cc2cccc(OC)c2)CCN(Cc2ccccc2OC)CC1,-18.5%
15,C/C=C/c1ccc(OCCNCc2ccccc2)c(OC)c1.O=C(O)C(=O)O,4.38%
16,CC1CCCC(C)N1CCCNC(=O)CN1C(=O)c2cccnc2Oc2ccc(Cl)cc21 (stereo not drawn),6.15%
17,Cc1cc(O)c(C(C)C)cc1NC(=O)Cn1nc(C)c2ccccc2c1=O,-6.85%
18,CC(C)(C)OC(=O)N/N=C\c1ccc(OC(=O)c2cccs2)cc1,9.49%
19,Cc1cc(C)c2cc(C(=O)N3CCC(C(=O)c4ccc(F)cc4)CC3)[nH]c2c1,8.43%
20,Cc1ccc(C(=O)NC2CCN(C(=O)Nc3ccc(F)cc3)CC2)cc1,8.68%
